# Experimental data: publication PMC4336329 (PLoS ONE, 2015)
# Screen size: about 310,000 compounds; about 14,000 (4.5%) showed an effect of 50% or more. Effects have a minus sign here. What follows is part of a selection rich in strong results, with near analogues and random picks from the rest.
# Molecular target: human ether-à-go-go-related gene (hERG) potassium channel (human, UniProt Q12809)
# Assay: primary screen, population patch clamp on CHO cells stably expressing hERG; higher = less effect of the substance
# 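Further: peak tail current of the secondary pulse compared with the same well before compound.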
# Sequence of human ether-à-go-go-related gene (hERG) potassium channel (Q12809 whole entry, looked up): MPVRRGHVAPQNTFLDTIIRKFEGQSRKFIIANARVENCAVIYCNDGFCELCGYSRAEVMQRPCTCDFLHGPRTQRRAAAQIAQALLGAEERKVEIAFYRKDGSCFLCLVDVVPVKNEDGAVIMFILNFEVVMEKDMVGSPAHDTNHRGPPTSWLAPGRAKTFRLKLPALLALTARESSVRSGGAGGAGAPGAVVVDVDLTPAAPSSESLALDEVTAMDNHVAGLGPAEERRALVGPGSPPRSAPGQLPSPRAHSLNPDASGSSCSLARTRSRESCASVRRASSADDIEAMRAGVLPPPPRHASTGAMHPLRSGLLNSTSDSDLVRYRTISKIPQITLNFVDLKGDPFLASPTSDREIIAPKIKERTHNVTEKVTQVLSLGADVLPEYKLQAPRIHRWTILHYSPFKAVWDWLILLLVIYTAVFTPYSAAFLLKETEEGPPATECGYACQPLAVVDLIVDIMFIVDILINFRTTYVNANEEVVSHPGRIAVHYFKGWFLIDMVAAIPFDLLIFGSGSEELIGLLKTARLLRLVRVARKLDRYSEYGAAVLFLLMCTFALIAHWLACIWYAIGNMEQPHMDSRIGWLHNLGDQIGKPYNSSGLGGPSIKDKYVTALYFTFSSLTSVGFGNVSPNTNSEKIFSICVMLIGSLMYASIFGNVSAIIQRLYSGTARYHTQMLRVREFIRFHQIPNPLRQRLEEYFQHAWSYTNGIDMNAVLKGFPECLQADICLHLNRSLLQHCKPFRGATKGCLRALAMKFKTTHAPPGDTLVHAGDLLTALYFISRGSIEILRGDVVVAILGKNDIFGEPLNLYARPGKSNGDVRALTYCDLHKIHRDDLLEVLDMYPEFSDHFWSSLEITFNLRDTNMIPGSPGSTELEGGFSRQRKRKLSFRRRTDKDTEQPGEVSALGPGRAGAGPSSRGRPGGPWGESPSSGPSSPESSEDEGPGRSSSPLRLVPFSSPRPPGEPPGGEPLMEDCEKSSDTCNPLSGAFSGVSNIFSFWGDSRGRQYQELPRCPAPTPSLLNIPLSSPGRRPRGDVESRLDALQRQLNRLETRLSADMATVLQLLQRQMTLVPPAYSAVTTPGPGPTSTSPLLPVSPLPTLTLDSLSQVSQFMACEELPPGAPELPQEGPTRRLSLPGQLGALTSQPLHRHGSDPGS
row,SMILES,"hERG current change (%, negative = inhibition) at 10uM"
1,COc1ccc(C(=O)OCC(=O)NCC2CCCO2)cc1[N+](=O)[O-] (stereo not shown),2.12%
2,COc1ccc(NC(=O)CSc2nc3c([nH]c4ccccc43)c(=O)n2C)c(OC)c1,19%
3,CCOc1ccccc1C(=O)NC1CCN(Cc2ccccc2)CC1,-46.6%
4,CCc1ccc(NC(=S)NCC2CCCN2CC)cc1 (stereo not shown),-32.2%
5,COc1ccc(NC(=O)c2cccc(F)c2)cc1Cl,1.72%
6,CN(C)S(=O)(=O)c1ccc(C(=O)OCC(=O)Nc2cccnc2Cl)cc1,1.64%
7,COc1cccc(C(=O)Nc2cccc(NC(C)=O)c2)c1,-8.39%
8,O=C(C[n+]1ccc(C(=O)N/N=C/c2ccc(Br)cc2)cc1)c1ccccc1.[Br-],-63.6%
9,CCS(=O)(=O)Nc1ccc(C2=NN(C(=O)c3ccco3)C(c3cccs3)C2)cc1 (stereo not shown),-1.38%
10,CC(=O)c1cccc(NC(=O)CCN2C(=O)C3CC=CCC3C2=O)c1 (stereo not shown),5.49%
11,CCOC(=O)c1cc2sc(C)cc2n1CC(=O)N1CCOCC1,7.06%
12,CCOc1ccc(CCNC(=O)COC(=O)/C=C/c2ccc(OC(F)F)c(OC)c2)cc1OCC,-15.2%
13,Cc1noc(C)c1C(=O)Nc1cccc(S(=O)(=O)N2CCCCC2)c1,-10.6%
14,CC1Sc2ccc(S(=O)(=O)N3CCC(C(=O)NCc4ccc(Cl)cc4)CC3)cc2NC1=O (stereo not shown),-5.58%
15,CS(=O)(=O)c1ccc(-c2cccc(NC(=O)COc3ccc(Cl)cc3)c2)nn1,6.7%
16,C#CCOCCOCCOCCNc1nc(N2CCN(C(=O)CCCCCCCCCCNC(=O)Cn3cc(CCCCCN)nn3)CC2)nc(N2CCN(C(=O)CCCCCCCCCCNC(=O)[C@@H](CCC(=O)O)n3cc(CCCCCN)nn3)CC2)n1,-5.58%
17,COc1cccc(-n2c(CNc3ccc(F)cc3)nnc2SCC(N)=O)c1,-11.8%
18,COC(=O)c1cc(S(=O)(=O)NCCc2ccc(C)cc2)c[nH]1,-9.92%
19,O=C(CN1CCN(Cc2ccccc2)C1=O)NCCCN1CCOCC1,5.12%
20,Cc1cccn2c(CN(C)CC3CCCCO3)c(C(=O)N3CCCCC3)nc12 (stereo not shown),20.9%
21,CC1CCCC(C)N1CCCNC(=O)c1cc2c(s1)-c1ccccc1OC2 (stereo not shown),-69.9%

row,SMILES,"hERG current change (%, negative = inhibition) at 10uM"
1,CC(C)c1ccc(NC(=O)C2CCN(C(=O)[C@@H]3Cc4ccccc4CN3)CC2)cc1,-67.4%
2,Cc1ccccc1NC(=O)C1C2CCCCC21 (stereo not shown),6.99%
3,O=C(c1ccccc1)N(Cc1cccs1)C1CCS(=O)(=O)C1 (stereo not shown),12%
4,CC(C)CCNC(=O)C1CCCN(S(=O)(=O)c2ccc(-n3cnnn3)cc2)C1 (stereo not shown),22.5%
5,CCOC(=O)c1c(C)[nH]c(C)c1S(=O)(=O)NCC1CCN(Cc2cccc(F)c2)CC1,-1.69%
6,COc1ccc(C(=O)NC2CC2)cc1OC1CCN(C(C)CSC)CC1 (stereo not shown),-75.4%
7,COCC(C)N=C1NN=C(c2cc(C)n(Cc3ccccc3Cl)c2C)CS1 (stereo not shown),-9.9%
8,Cc1ccc2c(c1)c1c3n2CCN(CC#N)C3CCC1 (stereo not shown),2.24%
9,OCCOCCn1c(C2CCCN2c2nc(-c3ccc(F)cc3)cs2)nc2cc(C(F)(F)F)ccc21 (stereo not shown),-75.1%
10,COc1ccc(S(N)(=O)=O)cc1C(=O)OCCCOC(=O)c1cc(S(N)(=O)=O)ccc1OC,4.29%
11,CCCCCn1c(=O)c(C(=O)NCc2ccncc2)c(O)c2ccccc21,-53.7%
12,Cc1ccc(/C=C/C(=O)NCCCN2CCN(CCCNC(=O)/C=C/c3ccc(C)cc3)CC2)cc1,-0.473%
13,COc1ccc(-c2cn(CCC(=O)NCc3ccc(C)cc3)c(-c3ccncc3)n2)cc1,-21.3%
14,CC(C)NC(=O)Cn1nc(C(F)(F)F)c2c1CCC2,7.42%
15,CCN(CC)CCCOC(=O)c1ccc(OC)cc1O.Cl,-40.9%
16,C=CCn1c(=O)n(C(=O)OCC)c2cc(Br)ccc21,-50.2%
17,Cc1cc(=O)n(C)c(=O)n1CCCCCCOc1cccc([N+](=O)[O-])c1,-69.3%
18,C/C(=N/NC(=O)CN1CCN(Cc2ccccc2Cl)CC1)c1cccs1,-17.8%
19,Clc1ccc(CSc2cc3c(nn2)-c2ccccc2CC3)cc1,23%
20,COC(=O)C1=C(c2ccc(OC)c(OC)c2)C[C@@H]2CC[C@H]1N2C(=O)NCC1CC1,15.1%
21,CCOc1ccc(S(=O)(=O)N(CC)CC(=O)NCc2ccncc2)cc1,-13.2%

row,SMILES,"hERG current change (%, negative = inhibition) at 10uM"
1,O=C(CCCc1nc2ccccc2s1)NCc1ccc(F)cc1,-37.4%
2,CC(C)Oc1ccc(C(=O)NC2CCN(Cc3ccccc3)CC2)cc1,-60.8%
3,CC1=C(C(=O)OCC2CCCO2)C(c2ccccc2OC(C)C)C2=C(CC(c3ccco3)CC2=O)N1 (stereo not shown),-57.8%
4,O=c1c2[nH]c3cccc(Cl)c3c2ncn1Cc1ccncc1,-13.6%
5,Cc1oc(-c2ccc(Cl)cc2)nc1CN1CCCC(C(=O)N2CCOCC2)C1 (stereo not shown),-53.8%
6,O=C(CN1CCc2ccccc2C1)Nc1ccccc1C(=O)NC1CC1,-24.5%
7,CS(=O)CSc1nc2c(cc1C#N)CCCC2 (stereo not shown),-25%
8,COc1ccc(OC)c(-c2csc(NC(=O)CSc3nnnn3C)n2)c1,4.17%
9,COc1ccccc1C1C(C#N)=C(N)Oc2cc(C)n(Cc3ccccn3)c(=O)c21 (stereo not shown),-2.81%
10,CC(C)=CCc1c(-c2ccc(O)cc2O)oc2c3c(cc(O)c2c1=O)OC(C)(C)C=C3,17.6%
11,CCCS(=O)(=O)c1nc(S(=O)(=O)c2ccc(C)cc2)c(NCCCn2ccnc2)s1,-29.6%
12,Cc1ccc(COc2ccsc2C(=O)NNC(N)=S)cc1,19.9%
13,Cc1ccccc1-c1nc(C#N)c(NCc2ccco2)o1,-57.2%
14,CCC(C#CCN1CCCCC1)(CC)OCCC#N,2.57%
15,Cc1ccc(CSc2ccc(S(=O)(=O)N3CCCC3)cn2)cc1,-4.27%
16,CCc1ccc(NC(=O)CC2C(=O)N(c3ccc(C)cc3)C(=O)N2C2CC2)cc1 (stereo not shown),-4.46%
17,CC(C)CN(C(=O)c1ccc([N+](=O)[O-])s1)c1c(N)n(Cc2ccccc2)c(=O)[nH]c1=O,10.3%
18,CC1C(=O)N2CCCc3cc(S(=O)(=O)N(C)Cc4ccccc4)cc1c32 (stereo not shown),-14.7%
19,O=C(NCc1ccc(F)cc1)C(C(=O)NCc1ccc(F)cc1)c1ncc(C(F)(F)F)cc1Cl,1.56%
20,CCC1=C(OC(=O)N(CC)CC)N2C(=O)OC(=NCC(=O)OC)[C@]2(C)[C@H]2C1=CC[C@H]1C(=O)NC(=O)[C@H]12,-15.5%
21,CCCN(CC1CC1)C(=O)COC(=O)c1oc2ccc(OCC)cc2c1C,-27.8%

row,SMILES,"hERG current change (%, negative = inhibition) at 10uM"
1,O=C(CN1C(=O)COc2ccccc21)NCCCN1CCN(c2ccccc2F)CC1,-10.7%
2,CCCCNC(=O)CCn1nc(-c2ccccc2)ccc1=O,-40%
3,CC(=O)N1c2ccc(S(=O)(=O)N3CCC(C(=O)Nc4cccc(C(F)(F)F)c4)CC3)cc2CC1C (stereo not shown),11.7%
4,COCCNC(=S)N/N=C(\C)c1ccc(C)c([N+](=O)[O-])c1,-26.6%
5,O=C(O)c1cccc(N(CCO)CCO)c1,-1.13%
6,CCCOP(=O)(c1ccc(N(C)C)cc1)C(O)c1cc(OC)ccc1OC (stereo not shown),0.331%
7,O=C(c1ccc(N2CCCCC2)c([N+](=O)[O-])c1)N1CCN(S(=O)(=O)c2ccccc2)CC1,-49.9%
8,COc1ccc(/C=C(\NC(=O)c2ccc([N+](=O)[O-])cc2)C(=O)NCCN2CCOCC2)cc1,-70.7%
9,CCN1CCN(c2ccc([N+](=O)[O-])c(Sc3nc4ccccc4[nH]3)c2)CC1,-60.4%
10,Cc1ccc2c(c1)C1CN(C)CCC1N2C(=S)NC(=O)c1ccc(Br)cc1 (stereo not shown),-67.1%
11,CC(C)CNC(=O)C(=O)NC1CCCC1,11.7%
12,Cc1cc(OCCCn2ccnc2)ccc1[N+](=O)[O-].O=C(O)C(=O)O,-2.51%
13,COc1ccc(S(=O)(=O)NCc2ccccc2)cc1Br,6.25%
14,NS(=O)(=O)c1ccc(CCNC(=O)Nc2ccc(Cl)cc2)cc1,-9.65%
15,O=C(NCc1ccco1)c1cccc(S(=O)(=O)N2CCOCC2)c1,-4.97%
16,CC(C)CCN(C(=S)Nc1cccc(F)c1)C1CCN(C(C)C)CC1,-42.9%
17,C=CCc1cccc(CNc2nc3ccccc3n2CCC)c1O,5.13%
18,CCn1c(C2CC(=O)N(c3cc(C)cc(C)c3)C2)nc2ccccc21 (stereo not shown),-2.71%
19,O=C1c2ccccc2C2(c3ccccc3)NCCN12 (stereo not shown),5.86%
